# How the values were obtained:
# Experiment in all cases: DAPPL (digital affinity profiling via proximity ligation, sequencing); 10 mM Tris-HCl pH 7.5, 50 mM NaCl, 1 mM DTT, 4% glycerol, room temperature, 30 min; GST-TFs on glutathione beads, 16-mer random dsDNA library, 0.1% formaldehyde crosslink after washing; high values mean tight binding
# FEV = target: T1, FEV (Homo sapiens, UniProt Q99581 1-238); conditions: protein: recombinant; tags: N-terminal GST; dsDNA, one strand shown
# T1 sequence: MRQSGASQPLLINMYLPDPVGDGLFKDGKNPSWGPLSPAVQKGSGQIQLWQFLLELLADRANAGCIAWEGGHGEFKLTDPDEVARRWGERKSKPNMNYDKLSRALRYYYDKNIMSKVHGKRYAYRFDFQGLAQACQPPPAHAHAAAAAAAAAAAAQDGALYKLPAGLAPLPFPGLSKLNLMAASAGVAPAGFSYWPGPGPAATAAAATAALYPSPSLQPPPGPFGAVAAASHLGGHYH
# How it was run: (§1)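 Sequencing on an Illumina NextSeq500 followed washing, crosslinking with 0.1% formaldehyde, proximity ligation (BsaI/T4 ligase, 1 h, 37 °C) and PCR amplification of pools that had been incubated for 30 min at room temperature with 200 nmole of a random double-stranded 16-mer DNA library in Tris/NaCl/DTT/glycerol buffer. Each pool held DNA-barcoded human transcription factors, expressed in yeast as GST fusions and captured on glutathione beads, plus a tag-only sample. Binding signal is a hexamer's read frequency for a factor divided by its frequency in the tag-only sample.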
# ETV5 = ETV5 (Homo sapiens, UniProt P41161 1-510); conditions: protein: recombinant; tags: N-terminal GST; dsDNA, one strand shown
# ETV5, sequence (P41161 whole entry): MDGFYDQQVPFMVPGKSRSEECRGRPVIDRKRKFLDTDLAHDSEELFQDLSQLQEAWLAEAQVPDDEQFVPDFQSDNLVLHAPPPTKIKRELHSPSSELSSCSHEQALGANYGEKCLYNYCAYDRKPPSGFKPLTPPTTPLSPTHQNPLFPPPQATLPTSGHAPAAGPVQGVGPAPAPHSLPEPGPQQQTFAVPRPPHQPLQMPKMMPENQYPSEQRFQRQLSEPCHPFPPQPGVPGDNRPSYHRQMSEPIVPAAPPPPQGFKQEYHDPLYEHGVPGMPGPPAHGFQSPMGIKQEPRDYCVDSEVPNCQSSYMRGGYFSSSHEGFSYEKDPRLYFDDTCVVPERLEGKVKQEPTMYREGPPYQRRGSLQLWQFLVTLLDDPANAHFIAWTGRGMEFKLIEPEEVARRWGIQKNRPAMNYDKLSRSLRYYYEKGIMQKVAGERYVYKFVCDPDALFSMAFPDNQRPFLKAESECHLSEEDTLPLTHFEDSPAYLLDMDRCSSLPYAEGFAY
# How it was run: as §1
# HSF1 = HSF1 (Homo sapiens, UniProt Q00613 1-529); conditions: protein: recombinant; tags: N-terminal GST; chain copies: 3; dsDNA, one strand shown
# HSF1, sequence (Q00613 whole entry): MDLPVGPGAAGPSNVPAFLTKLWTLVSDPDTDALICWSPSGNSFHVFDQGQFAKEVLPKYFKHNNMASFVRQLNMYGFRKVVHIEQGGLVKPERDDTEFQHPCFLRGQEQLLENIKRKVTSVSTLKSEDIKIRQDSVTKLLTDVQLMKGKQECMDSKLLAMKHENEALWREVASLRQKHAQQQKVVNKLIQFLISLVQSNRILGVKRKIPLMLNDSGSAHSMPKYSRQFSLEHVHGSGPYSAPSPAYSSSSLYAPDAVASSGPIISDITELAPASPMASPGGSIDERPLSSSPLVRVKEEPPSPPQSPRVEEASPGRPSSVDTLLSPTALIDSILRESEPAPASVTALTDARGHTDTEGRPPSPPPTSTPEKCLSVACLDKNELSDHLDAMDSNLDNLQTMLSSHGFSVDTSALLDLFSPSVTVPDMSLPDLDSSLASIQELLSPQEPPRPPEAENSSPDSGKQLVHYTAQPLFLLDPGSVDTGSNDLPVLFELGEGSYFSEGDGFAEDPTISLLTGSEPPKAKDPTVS
# How it was run: as §1
# SPIC = target: T2, SPIC (Homo sapiens, UniProt Q8N5J4 1-248); conditions: protein: recombinant; tags: N-terminal GST; dsDNA, one strand shown
# T2 sequence: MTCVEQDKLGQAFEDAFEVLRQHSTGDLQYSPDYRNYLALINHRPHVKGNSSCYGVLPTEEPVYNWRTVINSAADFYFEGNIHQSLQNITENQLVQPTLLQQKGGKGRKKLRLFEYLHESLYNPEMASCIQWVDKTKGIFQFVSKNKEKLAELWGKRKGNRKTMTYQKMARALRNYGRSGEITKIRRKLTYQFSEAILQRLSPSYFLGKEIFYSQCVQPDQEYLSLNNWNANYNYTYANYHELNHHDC
# How it was run: as §1
# ELF4 = ELF4 (Homo sapiens, UniProt Q99607 1-663); conditions: protein: recombinant; tags: N-terminal GST; dsDNA, one strand shown
# ELF4, sequence (Q99607 whole entry): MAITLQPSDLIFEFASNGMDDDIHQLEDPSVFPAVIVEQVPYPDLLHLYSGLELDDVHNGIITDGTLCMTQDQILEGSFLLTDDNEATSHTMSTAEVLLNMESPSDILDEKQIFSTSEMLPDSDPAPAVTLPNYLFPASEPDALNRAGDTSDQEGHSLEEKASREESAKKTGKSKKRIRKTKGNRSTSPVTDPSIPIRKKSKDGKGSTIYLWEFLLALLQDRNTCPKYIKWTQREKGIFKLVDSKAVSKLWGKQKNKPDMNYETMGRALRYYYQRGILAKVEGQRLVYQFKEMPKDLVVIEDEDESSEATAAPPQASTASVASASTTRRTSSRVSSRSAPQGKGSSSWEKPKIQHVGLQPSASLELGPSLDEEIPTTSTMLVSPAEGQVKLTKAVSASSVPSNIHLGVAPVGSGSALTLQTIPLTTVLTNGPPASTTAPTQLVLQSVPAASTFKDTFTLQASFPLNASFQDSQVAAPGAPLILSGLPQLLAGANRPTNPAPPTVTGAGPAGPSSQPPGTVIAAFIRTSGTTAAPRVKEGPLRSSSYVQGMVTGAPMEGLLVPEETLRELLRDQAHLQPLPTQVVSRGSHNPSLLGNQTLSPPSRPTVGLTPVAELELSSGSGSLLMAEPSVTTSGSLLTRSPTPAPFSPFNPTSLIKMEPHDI
# How it was run: as §1
# ELK4 = target: T3, ELK4 (Homo sapiens, UniProt P28324-2 1-405); conditions: protein: recombinant; tags: N-terminal GST; dsDNA, one strand shown
# T3 sequence: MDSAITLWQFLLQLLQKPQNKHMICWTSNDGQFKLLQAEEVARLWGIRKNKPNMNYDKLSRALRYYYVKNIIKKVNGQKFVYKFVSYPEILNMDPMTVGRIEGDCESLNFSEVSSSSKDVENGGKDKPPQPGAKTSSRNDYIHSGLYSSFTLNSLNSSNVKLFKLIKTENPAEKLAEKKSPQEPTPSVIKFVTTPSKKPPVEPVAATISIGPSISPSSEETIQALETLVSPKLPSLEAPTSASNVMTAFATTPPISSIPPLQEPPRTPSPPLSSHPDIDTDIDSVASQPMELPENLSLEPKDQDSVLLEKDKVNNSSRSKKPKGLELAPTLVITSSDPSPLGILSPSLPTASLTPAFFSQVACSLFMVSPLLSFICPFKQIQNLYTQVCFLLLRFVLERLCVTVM
# How it was run: as §1
# ETV2 = target: T4, ETV2 (Homo sapiens, UniProt O00321 1-342); conditions: protein: recombinant; tags: N-terminal GST; dsDNA, one strand shown
# T4 sequence: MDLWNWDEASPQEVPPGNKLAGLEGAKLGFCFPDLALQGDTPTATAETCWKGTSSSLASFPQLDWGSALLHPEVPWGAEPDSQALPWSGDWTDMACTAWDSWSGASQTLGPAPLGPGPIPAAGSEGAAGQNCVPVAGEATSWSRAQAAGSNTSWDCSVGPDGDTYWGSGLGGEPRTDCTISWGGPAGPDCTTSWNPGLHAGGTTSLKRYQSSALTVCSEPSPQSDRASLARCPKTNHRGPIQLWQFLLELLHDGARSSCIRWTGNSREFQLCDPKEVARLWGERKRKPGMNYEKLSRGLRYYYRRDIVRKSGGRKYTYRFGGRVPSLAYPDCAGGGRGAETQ
# How it was run: as §1
# ELF3 = target: T5, ELF3 (Homo sapiens, UniProt P78545 1-371); conditions: protein: recombinant; tags: N-terminal GST; dsDNA, one strand shown
# T5 sequence: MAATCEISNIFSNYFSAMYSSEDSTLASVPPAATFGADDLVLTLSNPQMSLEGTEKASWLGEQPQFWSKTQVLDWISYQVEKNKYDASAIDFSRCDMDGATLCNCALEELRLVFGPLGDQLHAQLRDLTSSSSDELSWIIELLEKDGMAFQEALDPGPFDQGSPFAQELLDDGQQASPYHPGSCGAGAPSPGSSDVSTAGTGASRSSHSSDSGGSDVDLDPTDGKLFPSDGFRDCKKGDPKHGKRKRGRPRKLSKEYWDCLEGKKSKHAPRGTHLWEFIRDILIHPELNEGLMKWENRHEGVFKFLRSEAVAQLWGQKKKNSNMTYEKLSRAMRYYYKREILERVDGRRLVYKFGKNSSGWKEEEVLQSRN
# How it was run: as §1
# CRX = CRX (Homo sapiens, UniProt O43186 1-299); conditions: protein: recombinant; tags: N-terminal GST; dsDNA, one strand shown
# CRX, sequence (O43186 whole entry): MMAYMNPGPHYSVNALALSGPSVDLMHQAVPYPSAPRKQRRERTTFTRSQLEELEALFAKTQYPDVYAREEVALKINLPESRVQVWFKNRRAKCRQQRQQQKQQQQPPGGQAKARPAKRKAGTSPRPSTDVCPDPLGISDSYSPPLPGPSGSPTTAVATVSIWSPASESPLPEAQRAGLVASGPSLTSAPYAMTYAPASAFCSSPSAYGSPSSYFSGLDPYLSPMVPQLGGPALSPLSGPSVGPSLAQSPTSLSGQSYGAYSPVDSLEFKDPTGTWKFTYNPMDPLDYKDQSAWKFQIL
# How it was run: as §1
# ETV1 = ETV1 (Homo sapiens, UniProt P50549 1-477); conditions: protein: recombinant; tags: N-terminal GST; dsDNA, one strand shown
# ETV1, sequence (P50549 whole entry): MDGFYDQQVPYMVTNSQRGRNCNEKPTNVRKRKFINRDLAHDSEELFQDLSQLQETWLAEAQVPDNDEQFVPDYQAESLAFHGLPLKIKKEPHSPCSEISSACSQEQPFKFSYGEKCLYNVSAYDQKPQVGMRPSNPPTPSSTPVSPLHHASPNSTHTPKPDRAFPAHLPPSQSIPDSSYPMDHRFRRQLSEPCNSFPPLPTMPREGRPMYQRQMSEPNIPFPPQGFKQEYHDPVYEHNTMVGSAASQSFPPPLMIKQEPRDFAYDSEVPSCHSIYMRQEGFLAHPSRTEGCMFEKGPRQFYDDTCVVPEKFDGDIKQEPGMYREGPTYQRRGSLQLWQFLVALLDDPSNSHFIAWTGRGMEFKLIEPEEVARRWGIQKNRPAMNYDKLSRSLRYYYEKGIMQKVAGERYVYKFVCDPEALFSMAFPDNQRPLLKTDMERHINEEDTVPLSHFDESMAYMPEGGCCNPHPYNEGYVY
# How it was run: as §1
# ERF = target: T6, ERF (Homo sapiens, UniProt P50548 1-548); conditions: protein: recombinant; tags: N-terminal GST; dsDNA, one strand shown
# T6 sequence: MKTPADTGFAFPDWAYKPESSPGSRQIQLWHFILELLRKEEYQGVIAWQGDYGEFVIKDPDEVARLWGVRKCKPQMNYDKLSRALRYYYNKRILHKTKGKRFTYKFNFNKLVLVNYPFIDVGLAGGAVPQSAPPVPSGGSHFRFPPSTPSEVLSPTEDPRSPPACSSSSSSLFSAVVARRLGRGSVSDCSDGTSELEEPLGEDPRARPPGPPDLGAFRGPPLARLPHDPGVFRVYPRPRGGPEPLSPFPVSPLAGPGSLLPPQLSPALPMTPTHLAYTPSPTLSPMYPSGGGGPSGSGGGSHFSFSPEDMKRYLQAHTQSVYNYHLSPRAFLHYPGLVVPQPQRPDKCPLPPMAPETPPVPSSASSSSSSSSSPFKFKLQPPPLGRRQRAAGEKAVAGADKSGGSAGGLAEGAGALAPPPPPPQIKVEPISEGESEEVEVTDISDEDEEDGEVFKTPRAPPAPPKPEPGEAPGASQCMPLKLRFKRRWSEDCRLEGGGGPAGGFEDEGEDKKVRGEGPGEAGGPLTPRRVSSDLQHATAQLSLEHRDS
# How it was run: as §1
# ETV3L = target: T7, ETV3L (Homo sapiens, UniProt Q6ZN32 1-361); conditions: protein: recombinant; tags: N-terminal GST; dsDNA, one strand shown
# T7 sequence: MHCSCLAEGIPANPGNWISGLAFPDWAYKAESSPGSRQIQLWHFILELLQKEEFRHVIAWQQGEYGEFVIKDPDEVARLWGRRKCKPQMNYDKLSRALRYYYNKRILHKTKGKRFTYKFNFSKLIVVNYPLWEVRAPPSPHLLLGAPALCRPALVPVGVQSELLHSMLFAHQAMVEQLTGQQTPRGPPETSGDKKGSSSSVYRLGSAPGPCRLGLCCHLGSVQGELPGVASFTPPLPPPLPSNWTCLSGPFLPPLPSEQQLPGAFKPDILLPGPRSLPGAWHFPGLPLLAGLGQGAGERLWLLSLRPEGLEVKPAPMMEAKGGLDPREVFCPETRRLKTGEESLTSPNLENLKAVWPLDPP
# How it was run: as §1
# ETS2 = target: T8, ETS2 (Homo sapiens, UniProt P15036 1-469); conditions: protein: recombinant; tags: N-terminal GST; dsDNA, one strand shown
# T8 sequence: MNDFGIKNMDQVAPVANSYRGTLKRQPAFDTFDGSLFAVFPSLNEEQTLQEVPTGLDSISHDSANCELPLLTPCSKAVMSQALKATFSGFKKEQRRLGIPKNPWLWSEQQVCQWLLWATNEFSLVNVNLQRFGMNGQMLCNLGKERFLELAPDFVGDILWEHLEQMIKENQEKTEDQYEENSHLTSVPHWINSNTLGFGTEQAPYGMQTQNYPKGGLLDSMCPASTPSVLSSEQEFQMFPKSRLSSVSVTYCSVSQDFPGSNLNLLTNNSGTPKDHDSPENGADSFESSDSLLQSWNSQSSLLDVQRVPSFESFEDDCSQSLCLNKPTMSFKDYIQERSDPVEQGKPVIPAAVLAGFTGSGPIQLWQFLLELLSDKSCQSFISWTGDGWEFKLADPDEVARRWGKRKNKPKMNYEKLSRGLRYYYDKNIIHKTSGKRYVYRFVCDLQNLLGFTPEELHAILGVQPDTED
# How it was run: as §1
# SPDEF = target: T9, SPDEF (Homo sapiens, UniProt O95238 1-335); conditions: protein: recombinant; tags: N-terminal GST; dsDNA, one strand shown
# T9 sequence: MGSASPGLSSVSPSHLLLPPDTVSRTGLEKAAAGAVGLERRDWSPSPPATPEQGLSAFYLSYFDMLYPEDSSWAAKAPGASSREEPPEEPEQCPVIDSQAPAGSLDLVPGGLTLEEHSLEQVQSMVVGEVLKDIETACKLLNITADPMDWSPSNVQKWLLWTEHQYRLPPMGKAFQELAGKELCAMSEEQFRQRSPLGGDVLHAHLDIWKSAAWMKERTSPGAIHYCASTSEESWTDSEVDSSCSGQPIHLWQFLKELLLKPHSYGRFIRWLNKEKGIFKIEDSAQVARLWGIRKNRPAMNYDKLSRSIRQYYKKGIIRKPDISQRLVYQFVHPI
# How it was run: as §1
# ETV7 = target: T10, ETV7 (Homo sapiens, UniProt Q9Y603 1-341); conditions: protein: recombinant; tags: N-terminal GST; dsDNA, one strand shown
# T10 sequence: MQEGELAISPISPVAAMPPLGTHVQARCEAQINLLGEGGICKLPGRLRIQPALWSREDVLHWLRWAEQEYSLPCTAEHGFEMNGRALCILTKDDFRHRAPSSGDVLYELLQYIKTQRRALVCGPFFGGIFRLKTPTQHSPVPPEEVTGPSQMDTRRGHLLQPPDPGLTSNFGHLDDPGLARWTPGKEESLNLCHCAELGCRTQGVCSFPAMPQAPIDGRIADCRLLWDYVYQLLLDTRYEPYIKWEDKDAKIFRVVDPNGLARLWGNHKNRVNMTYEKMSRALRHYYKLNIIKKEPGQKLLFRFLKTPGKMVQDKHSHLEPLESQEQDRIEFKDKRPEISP
# How it was run: as §1
# ELF5 = target: T11, ELF5 (Homo sapiens, UniProt Q9UKW6-2 1-255); conditions: protein: recombinant; tags: N-terminal GST; dsDNA, one strand shown
# T11 sequence: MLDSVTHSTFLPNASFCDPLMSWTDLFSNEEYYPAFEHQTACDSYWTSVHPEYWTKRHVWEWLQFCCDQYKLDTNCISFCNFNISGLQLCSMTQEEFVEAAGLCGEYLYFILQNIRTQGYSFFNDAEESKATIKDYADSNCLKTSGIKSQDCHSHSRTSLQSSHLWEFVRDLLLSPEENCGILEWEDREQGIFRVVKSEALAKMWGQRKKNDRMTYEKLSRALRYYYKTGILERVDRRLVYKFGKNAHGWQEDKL
# How it was run: as §1
# ETV3 = target: T12, ETV3 (Homo sapiens, UniProt P41162-2 1-143); conditions: protein: recombinant; tags: N-terminal GST; dsDNA, one strand shown
# T12 sequence: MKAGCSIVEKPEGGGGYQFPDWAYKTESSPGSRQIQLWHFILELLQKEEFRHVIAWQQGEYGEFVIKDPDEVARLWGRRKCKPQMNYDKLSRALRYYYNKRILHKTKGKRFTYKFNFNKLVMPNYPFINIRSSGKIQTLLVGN
# How it was run: as §1
# ETV6 = ETV6 (Homo sapiens, UniProt P41212 1-452); conditions: protein: recombinant; tags: N-terminal GST; dsDNA, one strand shown
# ETV6, sequence (P41212 whole entry): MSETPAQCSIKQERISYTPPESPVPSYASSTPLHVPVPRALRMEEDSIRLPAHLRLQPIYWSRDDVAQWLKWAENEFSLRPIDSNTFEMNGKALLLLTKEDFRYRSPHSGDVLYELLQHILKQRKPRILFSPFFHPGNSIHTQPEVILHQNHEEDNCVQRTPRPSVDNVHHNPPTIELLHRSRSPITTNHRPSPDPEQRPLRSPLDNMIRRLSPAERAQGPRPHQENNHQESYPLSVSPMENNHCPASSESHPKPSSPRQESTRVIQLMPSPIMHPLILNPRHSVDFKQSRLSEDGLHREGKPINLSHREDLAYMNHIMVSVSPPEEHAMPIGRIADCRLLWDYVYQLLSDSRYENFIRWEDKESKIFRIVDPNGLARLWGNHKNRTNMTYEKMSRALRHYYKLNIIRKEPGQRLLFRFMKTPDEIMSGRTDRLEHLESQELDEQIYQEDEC
# How it was run: as §1
sequence,measurement,setting,value
GCTGAA,binding signal,FEV,"1.03 fold enrichment (6-mer frequency, TF over GST control)"
same,binding signal,ETV5,"1.16 fold enrichment (6-mer frequency, TF over GST control)"
same,binding signal,HSF1,"1.04 fold enrichment (6-mer frequency, TF over GST control)"
same,binding signal,SPIC,"1.31 fold enrichment (6-mer frequency, TF over GST control)"
same,binding signal,ELF4,"1.1 fold enrichment (6-mer frequency, TF over GST control)"
same,binding signal,ELK4,"1.23 fold enrichment (6-mer frequency, TF over GST control)"
same,binding signal,ETV2,"1.21 fold enrichment (6-mer frequency, TF over GST control)"
same,binding signal,ELF3,"1.18 fold enrichment (6-mer frequency, TF over GST control)"
same,binding signal,CRX,"1.05 fold enrichment (6-mer frequency, TF over GST control)"
same,binding signal,ETV1,"1.05 fold enrichment (6-mer frequency, TF over GST control)"
same,binding signal,ERF,"1.16 fold enrichment (6-mer frequency, TF over GST control)"
same,binding signal,ETV3L,"1.13 fold enrichment (6-mer frequency, TF over GST control)"
same,binding signal,ETS2,"1.16 fold enrichment (6-mer frequency, TF over GST control)"
same,binding signal,SPDEF,"1.17 fold enrichment (6-mer frequency, TF over GST control)"
same,binding signal,ETV7,"1.08 fold enrichment (6-mer frequency, TF over GST control)"
same,binding signal,ELF5,"1 fold enrichment (6-mer frequency, TF over GST control)"
same,binding signal,ETV3,"1.1 fold enrichment (6-mer frequency, TF over GST control)"
same,binding signal,ETV6,"1.09 fold enrichment (6-mer frequency, TF over GST control)"

# Reference: publication PMC7862700, “An all-to-all approach to the identification of sequence-specific readers for epigenetic DNA modifications on cytosine”
